# Compound activity (PubChem BioAssay)
# FLuc counter: counter-screen for miR-21 project: firefly luciferase inhibitors or activators; P08659; purified FLuc, Km substrates, luminescence inhibition; Potency, µM (top dose mostly 57.5 µM), for the others: top-dose activity change, negative = inhibition, actives largely listed as inhibitors; 6.9% of 360,000 active;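 also: plate controls were vehicle for no effect and reference inhibitor for full effect; nearly all actives have a fitted effect of over 55% in size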
# Target sequence (P08659 whole entry, looked up): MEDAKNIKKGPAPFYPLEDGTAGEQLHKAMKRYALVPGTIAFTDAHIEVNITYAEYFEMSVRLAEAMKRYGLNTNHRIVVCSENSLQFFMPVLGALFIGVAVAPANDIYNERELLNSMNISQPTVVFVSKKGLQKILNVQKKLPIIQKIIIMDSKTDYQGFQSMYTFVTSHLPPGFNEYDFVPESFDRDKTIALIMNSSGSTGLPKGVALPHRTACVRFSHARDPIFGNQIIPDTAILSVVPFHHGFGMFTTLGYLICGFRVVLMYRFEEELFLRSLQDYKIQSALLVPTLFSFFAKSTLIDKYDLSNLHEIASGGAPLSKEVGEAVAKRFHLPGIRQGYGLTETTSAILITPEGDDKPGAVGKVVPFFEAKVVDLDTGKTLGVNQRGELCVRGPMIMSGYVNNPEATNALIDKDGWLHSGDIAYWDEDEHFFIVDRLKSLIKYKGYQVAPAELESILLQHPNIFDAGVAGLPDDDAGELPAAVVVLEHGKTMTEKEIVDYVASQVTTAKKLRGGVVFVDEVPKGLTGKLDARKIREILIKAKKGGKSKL
#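 Purified P. pyralis luciferase, 10 nM final, with Km-level 10 uM D-luciferin and 10 uM ATP in 50 mM Tris acetate pH 7.5, 10 mM Mg acetate, 0.01% Tween-20, 0.05% BSA; 6-point qHTS titration about 60 µM downward; luminescence read.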
# SMN2 splice enh: enhancers of SMN2 splice variant expression; 2.8% of 210,000 active; Potency, µM (doses to about 46.1 µM), without a hit: at the top dose activity change, positive = activation, actives largely listed as activators; HEK293 SMN2-luciferase splicing reporter, luminescence, 30-36 h; also: % of control where 0% means no effect; nearly all actives have a fitted effect of over 55% in size
#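 HEK293 cells carry an SMN2 […]–luciferase reporter in which exon 7 inclusion puts luciferase in frame. Cells were plated 10-12 h before compound addition, then incubated 30-36 h at 37C. ONE-Glo luminescence was read; sodium butyrate at 4.5 mM final served as control.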
# ELG1 repair inh: inhibitors of ELG1-dependent DNA repair in HEK293T cells. HEK293T ELG1-luciferase reporter, luminescence, 16 h; DNA damage induced by 5-fluorouridine. Potency, µM (doses to about 46.1 µM), for the others: at the highest dose activity change, negative = inhibition, usual class: inhibitors. 2.3% of 330,000 active. AID 504467; also: % is scaled to controls: 0 for no effect and ±100 for the full control effect; nearly all actives have a fitted effect of over 55% in size
#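 Cells (2,000 per well) received 5-fluorouridine plus test compound or DMSO and were incubated 16 hr at 37 °C, 5% CO2. Luciferase activity was read by luminescence 30 min after ONE-Glo addition; signal suppression marked inhibition of damage-induced ELG1 function.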
# ELG1 genotox: genotoxicity induction in ELG1-luciferase HEK293T cells; 1.3% of 330,000 active; Potency, µM (doses to about 46 µM), for inactives: at the top dose activity change, positive = activation, most hits filed as activators; AID 504466; HEK293T ELG1-luciferase reporter, luminescence, 16 h; also: % of control where 0% means no effect; nearly all actives have a fitted effect of over 60% in size
#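 Screening used a luciferase reporter fused to human ELG1 in HEK293T cells. Luminescence was read on a CCD plate imager after 16 hr exposure and 30 min ONE-Glo incubation.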
# NPC1 prom act: activates the NPC1 promoter. Potency, µM (series often up to 9.22 µM), without a hit: top-dose activation, most hits filed as activators. 2.4% of 320,000 active. Huh7 NPC1 promoter luciferase reporter, 24 h; also: % of control where 0% means no effect; nearly all actives have a fitted effect of over 60% in size
#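 Stably transfected Huh7 (NPC1 promoter→luciferase), 1500 cells/well in Opti-MEM + 10% FBS, 2 h settle, then compound 24 h at 37 °C. Luminescence after 10 min with Amplite reagent.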
# Rab9 promoter act: Rab9 promoter activation; AID 485297; 2.8% of 320,000 active; Potency, µM (top dose mostly 9.22 µM), inactives show at the highest dose activation, negative = inhibition, actives largely listed as activators; Huh7 Rab9 promoter-luciferase reporter, luminescence, 24 h; also: % of control where 0% means no effect; nearly all actives have a fitted effect of over 60% in size
#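 Luminescence read-out: Huh7 cells stably expressing Rab9-luciferase, treated 24 h with compound at 37 °C, then lysed with luciferase reagent for 10 min at ambient before reading.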
# Numbers without * were called inactive; ? = inconclusive; / = no result given; [ ] = another dose, or the depositor's remark. Sampled rows, rich in hits. Any-hit rate of the full collection: about 9.2%. Calls follow the shape of the dose curve; as a rule, active = well fitted curve in the direction sought with a large enough effect; inconclusive = small, poorly fitted or top-dose-only effect, or another doubt; inactive = no such curve, though single readings can be large; an effect the other way counts as inactive or inconclusive. Potency is read from the fitted curve at half-maximal effect.
SMILES,FLuc counter,SMN2 splice enh,ELG1 repair inh,ELG1 genotox,NPC1 prom act,Rab9 promoter act
COc1cccc2cc(CC(=O)c3ccc(C)c(C)c3)c(=O)oc12,17µM*,/,?,9%,6%,24%
N#Cc1c2ccc([N+](=O)[O-])cc2[n+]([O-])n1-c1ccccc1,/,/,10µM*,?,-34%,-42%
COC(=O)c1ccc(NC(=O)C(=O)NCCc2sc3nc(-c4ccc(OC)cc4)nn3c2C)cc1,-1%,/,/,/,/,/
CC(C)=CCN1CCN(Cc2c(C)nn(C)c2Cl)CC1CCO (stereo not given),4%,-4%,6%,-1%,-1%,-3%
O=C(NCc1ccccn1)c1cn(-c2ccccc2)nc1-c1ccc(Cl)cc1,19µM*,12%,-16%,0%,-2%,-5%
O=C(Nc1ccc2c(c1)C(=O)N(CC1CCCO1)C2=O)c1cccc(Br)c1 (stereo not given),11µM*,-17%,-22%,-4%,0%,11%
Cc1ccc(N(CC(=O)NCc2ccc(F)cc2)C(=O)c2csnn2)cc1C,4%,-5%,8%,-5%,-1%,5%
O=C(CN1C(=O)S/C(=C/C=C/c2ccccc2)C1=O)Nc1ccc(C(=O)O)cc1,4.8µM*,11%,23%,9%,-5%,-7%
CCS(=O)(=O)N1Cc2ccccc2CC1C(=O)Nc1nc2ccccc2s1 (stereo not given),5.4µM*,-47%,?,2.3µM*,1%,10%
CCc1ccc(NC(=O)C(=O)NCC(c2cccnc2)N2CCOCC2)cc1 (stereo not given),-11%,/,/,/,/,/
CC1CCc2nc(NC(=O)CN3CCOCC3)sc2C1 (stereo not given),?,?,?,?,23%,?
CCc1noc(C)c1C(=O)N1CCCSC1=Nc1ccccc1Cl,-4%,/,0%,-2%,0%,-27%
Cn1cnnc1SCC(=O)c1ccc2c(c1)CCCC2,19µM*,5%,?,?,14%,23%
CC(=O)c1ccc(NC(=O)c2ccc(CNc3c(N4CCOCC4)c(=O)c3=O)cc2)cc1,12µM*,/,2%,-2%,-2%,1%
COc1cccc(CNC(=O)c2ccc(Cn3c(SCc4ccccc4)nc4cccnc43)cc2)c1,5.4µM*,/,/,/,/,/
CCCCN1C=CC(=C2C(=O)c3ccccc3C2=O)C=C1,0.13µM*,-67%,?,?,?,0.032µM*
Cc1ccc(-n2nnnc2SCC(=O)Nc2ccccc2N2CCCCC2)cc1C,-1%,-36%,9.2µM*,0%,4%,8%
COc1cc(OC)cc(C(=O)Nc2ccc(-n3cnnn3)c(C)c2)c1,15µM*,23%,?,?,?,?
O=C(/C=C/c1ccc(F)cc1)c1cc(Br)ccc1O,?,/,?,8%,12%,10%
Cc1ccccc1Cn1ccc(-c2ccc3c(c2)OCO3)n1,15µM*,5%,?,-1%,?,29%
COc1ccc(-c2nc3sc(CCNC(=O)c4ccco4)c(C)n3n2)cc1,21µM*,/,/,/,/,/
O=C1c2ccccc2C(=O)N1c1ccc(-c2nc3ccccc3o2)cc1,?,/,?,10%,?,4.5µM*
CCCCOc1ccc(NC(=O)Cn2nnnc2-c2ccccc2F)cc1,-1%,7%,/,/,/,/
Cc1ccc(S(=O)(=O)c2cnc(SCC(=O)Nc3cc(C)cc(C)c3)nc2N)cc1,-9%,/,/,/,/,/
C/C=C/C=C/C=O,/,1%,/,/,/,/
SMILES,FLuc counter,SMN2 splice enh,ELG1 repair inh,ELG1 genotox,NPC1 prom act,Rab9 promoter act
COc1ccc(OC)c(Nc2nc(NCCCN(C)C)nc(N)c2[N+](=O)[O-])c1,1%,/,-1%,0%,-7%,-24%
CC(OC(=O)c1ccc(S(=O)(=O)NCc2ccco2)cc1)C(=O)Nc1ccccc1 (stereo not given),/,/,9%,0%,/,/
O=S(=O)(Cc1nc2ccccc2s1)c1ccccc1,12µM*,14µM*,?,4.6µM*,2µM*,3.2µM*
O=C(Nc1ccc(F)cc1)C(=O)C1C(=O)Nc2ccccc21 (stereo not given),?,/,?,1%,5%,16%
CCOC(=O)Cc1csc(NC(=O)Nc2ccc(Cl)cc2)n1,6µM*,/,18µM*,-6%,-6%,-7%
CCC1CCCCN1S(=O)(=O)c1ccc(C(=O)Nc2nnc(C3CC3)o2)cc1 (stereo not given),0%,/,?,-26%,0%,-3%
CCCN1CCC(=O)N([C@H](CSc2ccc(C)cc2)CC(C)C)CC1,11µM*,/,?,?,4µM*,?
CCNC(=O)C1CCN(S(=O)(=O)c2ccc3c(c2)CCCN3C(C)=O)CC1,-1%,/,/,/,/,/
CCOc1ccccc1OC(C)C(=O)Nc1ccc(S(=O)(=O)N2CCCC2)cc1 (stereo not given),1%,/,-7%,-3%,-4%,-5%
CCOc1ccc2nc(NC(=O)C3CCN(C(=O)c4ccco4)CC3)sc2c1,15µM*,/,?,?,?,?
CC(=O)c1ccc(NC(=O)Nc2ccccc2)cc1,7.6µM*,11µM*,?,1.8µM*,0.45µM*,0.32µM*
CCc1ccccc1NS(=O)(=O)c1ccc2c(c1)CC(=O)N2,-6%,1%,/,/,/,/
O=C(OCc1csc(-c2ccccc2)n1)c1cccs1,0.54µM*,14%,?,?,?,?
CCC(C(=O)NCCc1ccc(OC)c(OC)c1)n1nc(C)c2sc3ccccc3c2c1=O (stereo not given),19µM*,/,/,/,/,/
COCCN(C(=O)CCC(=O)Nc1ccccn1)C(C(=O)NCCC(C)C)c1ccc(F)cc1 (stereo not given),-1%,/,-2%,-1%,-6%,1%
Cc1cn(C)c(CC(=O)N2CCN(c3cccc(C(F)(F)F)c3)CC2)c1C(=O)O,-17%,/,/,/,/,/
COc1cc(C(=O)N2CC(=O)Nc3ccc(C)cc3C2c2ccc(F)cc2)cc(OC)c1OC (stereo not given),0%,-2%,/,/,/,/
Cc1ccc2nc(NC(=O)c3cccc(-c4cc5ccccc5oc4=O)c3)sc2c1,21µM*,0%,?,?,?,?
Cc1ccc2nc(N(CCCN(C)C)C(=O)c3ccc4ncsc4c3)sc2c1,17µM*,/,?,?,?,4µM*
Cc1ccc(C(=O)O/N=C(\N)c2cccnc2)cc1[N+](=O)[O-],12µM*,?,?,?,10%,2%
COc1ccccc1NC(=O)CN1C(=O)CC(c2ccc(C)c(C)c2)=Nc2ccccc21,13µM*,/,/,/,/,/
CCN(CC)S(=O)(=O)c1ccc(Cl)c(NC(=O)COC(=O)c2nc3nc(C)cc(C)n3n2)c1,/,/,16%,-3%,/,/
CC(OC(=O)c1ccccc1O)C(=O)Nc1cccc(Cl)c1 (stereo not given),-2%,-10%,-10%,-5%,-10%,-5%
Cc1csc(NC(=O)c2ccncc2)n1,?,/,?,1%,-1%,8%
COc1ccccc1Nc1ncnc2c1nc1n2CCCCC1,-14%,/,/,/,/,/
